Screening results from PubChem.
CYP2C9 activ = activators of human CYP2C9 | P11712 | recombinant CYP2C9, luciferin-H conversion, luminescence; active compounds read high; factor 1 = untreated enzyme, 0 = blocked | activation factor at 5 µM | 96,000 tested, 1.4% active | AID 1024;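 active = activation factor of 2 or more for CYP2C9 at a 5 µM dose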
Target sequence (P11712 whole entry, looked up): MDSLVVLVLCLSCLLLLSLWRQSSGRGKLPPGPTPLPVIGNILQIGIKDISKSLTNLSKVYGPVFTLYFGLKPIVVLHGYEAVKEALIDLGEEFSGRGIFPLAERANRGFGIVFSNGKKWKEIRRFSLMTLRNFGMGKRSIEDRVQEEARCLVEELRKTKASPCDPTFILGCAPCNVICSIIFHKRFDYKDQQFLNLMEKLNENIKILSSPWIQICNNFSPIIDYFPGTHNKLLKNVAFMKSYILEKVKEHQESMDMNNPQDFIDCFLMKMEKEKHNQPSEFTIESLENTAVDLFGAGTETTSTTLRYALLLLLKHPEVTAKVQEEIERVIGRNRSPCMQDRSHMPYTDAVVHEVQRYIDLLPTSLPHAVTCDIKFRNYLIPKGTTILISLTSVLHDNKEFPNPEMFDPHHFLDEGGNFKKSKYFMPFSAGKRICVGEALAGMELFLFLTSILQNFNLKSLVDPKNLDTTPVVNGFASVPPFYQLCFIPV
CYP2C9 inhib = inhibitors of human CYP2C9; 96,000 tested, 20% active; CYP2C9 Supersomes, luciferin-H conversion, luminescence; inhibition, % at 5 µM; P11712; AID 777;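 active = blocking of liver enzyme CYP2C9 beyond about 50% at 5 µM, limit read from the data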
CYP2C19 activ = cytochrome P450 2C19 (human) activation. P33261. recombinant CYP2C19, luciferin-H EGE luminescence; active compounds read high; 0 = fully inhibited enzyme, 1 = untreated enzyme. activation factor at 5 µM. 96,000 tested, under 10 active. AID 1025;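 active = activation factor of at least 2 at 5 µM in the primary screen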
Cav3 T inh = inhibitors of human Cav3.2 T-type calcium channel. O95180. Cav3.2-expressing cells, Fluo-4 calcium fluorescence FDSS; active compounds read low. B-score at 10 µM. 100,000 tested, 4% active. AID 449739;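 active = single-dose well whose peak fluorescence ratio is a statistical outlier from its plate by either plate-standardised score or position-corrected B-score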
CYP2C19 inhib = blocks human cytochrome P450 2C19. P33261. CYP2C19 Supersomes, luciferin-H EGE luminescence, 30 min. inhibition, % at 5 µM. 96,000 tested, 21% active. AID 778;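 active = CYP2C19 inhibition above a set limit at 5 µM in the primary screen, cut at about 50% in these data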
Of the large screens only hits and unclear results are named; the others gave an inactive call. Hits are enriched below; roughly 27% of the tested compounds scored in any of these assays.

COc1cc(C(=O)OCC(=O)c2c[nH]c3ccccc23)ccc1OCC(=O)N1CCOCC1	CYP2C9 inhib 77.5, CYP2C19 inhib 51.0
CCC1S/C(=C(\C#N)C(=O)NCc2ccco2)N(c2ccc(Br)cc2)C1=O (centres undefined)	CYP2C9 inhib 51.3, Cav3 T inh -5.43
O=C(COC(=O)C12CC3CC(CC(C3)C1)C2)Nc1ccc(OC(F)F)cc1	Cav3 T inh -6.2
O=C(/C=C/c1ccc2c(c1)OCO2)NCCSCc1cccc(Cl)c1	none (no result: Cav3 T inh)
CCOC(=O)C1CCN(C(=O)CSCc2nc(-c3ccc(OCC)cc3)oc2C)CC1	CYP2C9 inhib 81, CYP2C19 inhib 54
COCC(=O)NCc1ccc2c(c1)OCO2	none
COc1ccccc1CNC(=O)c1ccc(NS(C)(=O)=O)cc1	CYP2C9 activ 2
NC(=O)c1ccsc1NC(=O)C1CC1	none (no result: CYP2C9 activ, CYP2C9 inhib, CYP2C19 activ, CYP2C19 inhib)
Clc1ccc(-n2nnc(-c3cccnc3Cl)n2)cc1Cl	none (no result: CYP2C9 activ, CYP2C9 inhib, CYP2C19 activ, CYP2C19 inhib)
COc1ccc(OC)c(NC(=O)c2cn(C)c(=O)c3cc(OC)c(OC)cc23)c1	CYP2C9 inhib 74 (no result: Cav3 T inh)
CC(C)(C)c1cn(-c2ccc(F)cc2)c(=S)[nH]1	CYP2C19 inhib 63
COC(=O)Cn1c(=NC(=O)CSC(C)=O)sc2ccccc21	Cav3 T inh -6.2
C#Cc1ccc([C@H]2C=C(C(=O)NC3CC3)O[C@@H](OCC)[C@@H]2CCCO)cc1	none (no result: CYP2C9 activ, CYP2C9 inhib, CYP2C19 activ, CYP2C19 inhib)
COc1cccc(-n2nnnc2SCC(=O)NC2CCCC2)c1	CYP2C9 activ 2
Cn1c(SCc2ccccc2Cl)nc(C(F)(F)F)cc1=O	none
Cc1ccc(Br)cc1S(=O)(=O)N1CCN(c2ccccc2)CC1	CYP2C19 inhib 64
COc1cccc(C2C3=C(CC(C)(C)CC3=O)Nc3cc4c(cc32)OCO4)c1 (centres undefined)	CYP2C9 inhib 93, CYP2C19 inhib 72
CC12CN(S(=O)(=O)c3ccccc3)CC(C)(CN(S(=O)(=O)c3ccccc3)C1)C2	none
O=C(CSc1nc2ccccc2o1)NC(=O)NCc1ccco1	CYP2C19 inhib 51
CCOC(=O)c1sc(NC(=S)NC(=O)c2cccc(Cl)c2)c(C(=O)OCC)c1C	none
CC1CCCC(NC(=O)COC(=O)Cc2cn3ccsc3n2)C1C (centres undefined)	none
COc1ccc(CN(CC2CCCO2)C(=O)CN2C(=O)COc3ccccc32)cc1OC (centres undefined)	none (no result: CYP2C9 activ, CYP2C9 inhib, CYP2C19 activ, CYP2C19 inhib)
Cc1ccc(N(CC(=O)N/N=C/c2cccs2)S(C)(=O)=O)cc1Cl	CYP2C9 inhib 69
CC(C)(C)OC(=O)CNC(=O)c1[nH]cnc1C(=O)Nc1ccc(Cl)cc1	none (no result: CYP2C9 activ, CYP2C9 inhib, CYP2C19 activ, CYP2C19 inhib)
CC(=O)NC1=NN(C(C)=O)C(c2sccc2C)S1 (centres undefined)	none
CCC(C)(C)NC(=O)C(c1cccn1C)N(Cc1ccc(OC)cc1)C(=O)Cn1nnc2ccccc21 (centres undefined)	none (no result: CYP2C9 activ, CYP2C9 inhib, CYP2C19 activ, CYP2C19 inhib)
Cc1nc2c(C(=O)N3CCN(C)CC3)cnn2c(C)c1Cc1ccc(Cl)cc1	CYP2C19 inhib 82
Cc1c(Cl)cccc1Nc1nc(N)nc(CN2CCc3ccccc3C2)n1	Cav3 T inh -4.04
O=C1C2C3C=CC(C3=C(c3ccccc3)c3ccccc3)C2C(=O)N1Cc1ccccc1 (centres undefined)	CYP2C19 inhib 54.3
N#Cc1ccsc1NC(=O)CSc1nnc(-c2ccccc2)o1	CYP2C9 inhib 85
CCCCN1C(=O)C2NN=C(C(=O)OC)C2C1=O (centres undefined)	none
CCCCn1nnc(NC(=O)CC23CC4CC(CC(C4)C2)C3)n1	none
Cc1ccc(-c2cn3cccnc3n2)cc1NC(=O)c1c(-c2ccccc2Cl)noc1C	CYP2C19 inhib 54 (no result: Cav3 T inh)
Cc1cc(NCCCN2CCOCC2)n2nc(C)c(-c3ccccc3)c2n1	CYP2C9 inhib 71.3 (no result: Cav3 T inh)
Cc1nc2c(C(=O)N3CCOCC3)cnn2c(C)c1Cc1cccc(Cl)c1	none (no result: Cav3 T inh)
Nc1nonc1-c1nc2ccccc2n1CC(=O)N/N=C\c1ccc(-c2ccc(Cl)cc2)o1	none
N#Cc1c(-c2ccccc2)cc(-c2ccco2)c(C#N)c1N	none (no result: Cav3 T inh)
COc1ccccc1NC(=O)COc1ccccc1	none
Cc1ccc(NC(=O)CN2C(=O)N/C(=C/c3ccco3)C2=O)cc1	none (no result: Cav3 T inh)
Cc1ccccc1NS(=O)(=O)c1cc(C(N)=O)ccc1C	CYP2C19 inhib 96.9
